Most compounds without a hit are left out; they make up all but 2.1% or so of the library.
PABP FP inh = blocks human PABP binding to poly(A) RNA. P11940. fluorescence polarization. inhibition, % at 35 µM. 290,000 tested, 1% active. AID 2014;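 note: calls also rest on retests at 20 µM and on dose response follow-up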
eIF4H inh = inhibitors of RNA binding by human eIF4H; inhibition, % at 35 µM; eIF4H fluorescence polarization binding assay; 290,000 tested, 0.94% active; Q15056;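 note: calls also rest on retests at 20 µM and on dose response follow-up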
PABP1 MLLE inh = blocks PAM2 peptide binding to the PABP1 MLLE domain | inhibition, % at 20 µM | 360,000 tested, 0.36% active | GST-MLLE / FITC-PAM2 fluorescence polarization | P11940; in the data active = inhibition above about 35%, passing the limit was not always enough
CendR NRP1 mod = modulators of CendR peptide binding to human neuropilin-1 | inhibition, % at 25 µM | FAM-RPARPAR peptide binding to NRP-1, fluorescence polarization | AID 602438 | O14786 | 360,000 tested, 0.85% active;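 active = inhibition or corrected inhibition above about 18%, plus a signal ratio from 0.5 to 1.5, limit read from the data, passing the limit was not always enough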
Hits are given with their value; . = inactive; ? = inconclusive; / = not tested or not shown. Unless noted, the rule behind the calls is not given here.

SMILES	PABP FP inh	eIF4H inh	PABP1 MLLE inh	CendR NRP1 mod
COc1ccc(C(=O)COc2ncnc3cc(Cl)ccc23)cc1	.	.	.	.
CSCCC(NC(N)=O)C(=O)Nc1cccc(C#N)c1 (stereo unspecified)	.	53	.	.
O=C(CCC1CCN(Cc2ccc(Cl)cc2)CC1)NC1CC1	.	.	.	.
O=C(NNC(=O)C1CC(=O)N(Cc2ccccc2)C1)c1ccc(Br)cc1 (stereo unspecified)	.	.	.	.
Cc1cccc(NC(=O)CN2C(=O)N/C(=C\c3ccc(-c4cccc(C(=O)O)c4)o3)C2=O)c1	72.0	79.2	.	.
O=C(O)c1ccccc1C(=O)Nc1cccc([N+](=O)[O-])c1	.	.	.	.
N#Cc1nc(-c2ccco2)oc1NCc1ccc(F)cc1	.	.	.	23
CCOc1ccccc1N(C(=O)c1snc(C(N)=O)c1N)C(C(=O)NC1CCCC1)c1cccs1 (stereo unspecified)	.	.	59.2	.
CC(=O)Nc1ccc(NC(=O)COC(=O)C2CCCCC2)cc1	/	/	.	24
CC(=O)N/N=C/c1cc(C(C)(C)C)cc(/C=N/NC(C)=O)c1O	?	?	.	35.0
Cc1ccc(-c2nc(N)s[n+]2-c2ccccc2)cc1	.	.	40	.
O=C(N/N=C/C=C\c1cccc([N+](=O)[O-])c1)c1ccccn1	.	.	.	28
COC(=O)C[C@H]1c2cc(C(F)(F)F)ccc2S(=O)(=O)N1C1CCCCC1	/	/	.	.
O=C(Cn1nc(C(F)F)cc1C1CC1)N1CCCC1	.	.	.	.
COC(=O)c1ccc(N2CCN(C)CC2)c(NC(=O)c2cccnc2)c1	.	.	.	.
CCOc1ccc(S(=O)(=O)NC(C)C(=O)NCc2cccnc2)cc1 (stereo unspecified)	.	.	.	.
CCCc1nc2c(=O)n(C)c(=O)nc-2n(C)n1	.	.	.	.
Cc1c(C(c2cccc(Br)c2)c2c(C)n(C)n(-c3ccccc3)c2=O)c(=O)n(-c2ccccc2)n1C	.	.	.	.
CCOC(=O)C1=C(N)n2c(s/c(=C/c3ccco3)c2=O)=C(C(=O)OC)C1c1ccco1 (stereo unspecified)	80.7	83.1	.	.
CN1/C(=C/C=C(/C#N)C(N)=O)C(C)(C)c2ccccc21	.	55	.	.
COc1ccc(-c2noc(CSc3nc4ccccc4c(=O)n3-c3ccccc3)n2)cc1OC	.	.	.	.
COCc1c(C(=O)OCC(=O)NCc2ccco2)oc2ccccc12	/	/	.	.
COc1cccc(CC2(CO)CCCN(Cc3sc(N4CCCC4)nc3Cl)C2)c1 (stereo unspecified)	23.1	55.9	.	.
CC(C#Cc1ccc2c(c1)COc1c3ccccc3nn1-2)OC(C)(C)C (stereo unspecified)	/	/	.	.
COc1ccccc1CN1CC(C(=O)N(C)CCc2ccccn2)CCC1=O (stereo unspecified)	/	/	.	.
SMILES	PABP FP inh	eIF4H inh	PABP1 MLLE inh	CendR NRP1 mod
CC(C)OC(=O)CSc1nnc(-c2ccccn2)n1-c1ccccc1	.	.	.	21.3
CNc1cncc(-c2ccccc2NC(C)=O)n1	/	/	.	32
O=C(O)c1ccc(COc2ccc3ccccc3c2/C=C2/NC(=O)N(Cc3ccc(F)cc3)C2=O)cc1	.	.	.	.
O=C(NC1CCCC1)c1ccc2nc[nH]c2c1	.	.	.	.
O=C(O)CN1C(=O)C2C3CC(C2C1=O)C1C(c2ccc(Cl)cc2)c2sc(=O)[nH]c2SC31 (stereo unspecified)	.	.	.	.
CN(C)c1ccccc1C(=O)N1CCC(n2nccc2NC(=O)C2CC2)CC1	.	.	.	.
O=C(O)Cc1ccc(NC(=O)c2ccc3c(c2)C(=O)N(Cc2ccco2)C3=O)cc1	59	100	.	.
O=C(Nc1nnc(SCC(=O)N2CCCCC2)s1)c1c(F)cccc1F	.	.	.	.
COc1cc(C(=S)N2CCCC2)ccc1O	.	.	40	.
COc1ccc(NC(C)=[N+](C)CCNS(=O)(=O)c2ccc(Cl)cc2)cc1	56	.	.	.
Cc1ccc(Cl)c(NC(=O)CSc2cccc[n+]2[O-])c1Cl	/	/	.	28
CC(C)NC(=O)C(=O)Nc1cc2c3c(c1)C(C)C(=O)N3CCC2 (stereo unspecified)	.	.	.	.

Screening data (PubChem)
